Assay results as given in PubChem BioAssay AID602393 (Broad Institute, 2012).
Among all 350,000 compounds or so, about 7,000 (2%) were called active. This excerpt belongs to a sample that is enriched for actives. A number with no mark means an inactive call. Rule as the data show it: active = activation above about 40%; inconclusive = no clear call, values can overlap the other calls; inactive = below that.

experiment: Bmi1 luciferase reporter increase in mESCs, primary screen, esBAF inhibitor project, mouse ES cells, Bmi1 luciferase knock-in, single point (AID 602393); conditions: 24 h, at 12.5 µM, hits give high values, 100% = twice the neutral-well signal;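 also: 0% = median of the plate's neutral control wells and 100% = double that signal; a rise in the Bmi1 reporter signal indicates esBAF inhibition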

Row | SMILES | reporter increase
1 | O=C(NC[C@@H]1N[C@@H](CO)[C@H]1c1ccc(-c2cccnc2)cc1)c1cccc(F)c1 | 5.54%
2 | CCCN(C)C[C@@H]1Oc2ncc(-c3cccc(C(=O)N(C)C)c3)cc2C(=O)N([C@H](C)CO)C[C@@H]1C | -6.02%
3 | CCCC#Cc1cnc2c(c1)C(=O)N([C@@H](C)CO)C[C@@H](C)[C@@H](CN(C)C(=O)c1ccccc1)O2 | -1.26%
4 | Cc1cccc(NC(=S)NC(=O)c2ccc(Br)o2)c1 | 52.3% (active)
5 | O=C(N[C@H]1CC[C@@H](CCNS(=O)(=O)c2cccc(Cl)c2)O[C@@H]1CO)c1ccncc1 | 0.826%
6 | CN(C)C(CNC(=O)c1cc2ccccc2o1)c1ccccc1 (configuration not stated) | 7.21%
7 | O=C(CSCc1ccc(Cl)cc1)N1CCN(Cc2ccc3c(c2)OCO3)CC1 | -7.9%
8 | Cn1c(=O)n(C)c2cc(C(=O)Nc3ccc(Br)cc3)ccc21 | 6.69%
9 | COc1ccc2nc(NC(=O)c3ccc(Br)s3)sc2c1 | 71.6% (active)
10 | CCn1ccnc1CN(C)C(=O)c1cc(COc2ccc(Cl)cc2OC)on1 | 1.62%
11 | Cc1ccc(-c2nc(COC(=O)c3c(C)noc3C)cs2)cc1 | 76.6% (active)
12 | O=C(C[C@H]1C=C[C@H](NC(=O)Cc2ccccn2)[C@@H](CO)O1)NCCc1ccccc1 | -5.91%
13 | Cc1cc(CN(C)C(=O)c2cc(COc3ccc(C)c(C)c3)on2)n[nH]1 | 13.8%
14 | COCCNC(=O)c1ccc2nc(Cc3ccc(OC)c(OC)c3)oc2c1 | 48.6% (active)
15 | CC1CCN(C(=O)c2ccc3c(=O)n4c(nc3c2)CCCCC4)CC1 | 10.6%
16 | FC(F)(F)c1ccccc1Cc1c(-c2ccccc2)nc2c3ccccc3ccn12 | 3.35%
17 | CO[C@@H]1CN(C)C(=O)c2cc(NC(=O)C3CCCC3)ccc2OC[C@@H](C)N(Cc2ccc(F)cc2)C[C@H]1C | 8.36%
18 | Cc1noc(C)c1S(=O)(=O)N(C)C[C@@H]1OCCCC[C@H](C)Oc2ccc(NC(=O)Nc3ccc4c(c3)OCO4)cc2C(=O)N([C@H](C)CO)C[C@H]1C | 2%
19 | O=C(C[C@H]1C=C[C@H](NC(=O)c2cnccn2)[C@@H](CO)O1)NCc1ccccc1F | -2.01%
20 | O=C(CNC(=O)c1cccs1)N/N=C/c1cccc(Br)c1 | -3.05%
21 | O=C(Nc1ccc(Cl)cc1)c1csc([C@@H]2O[C@H](CO)[C@H](O)[C@H](O)[C@H]2O)n1 | -3.58%

Row | SMILES | reporter increase
22 | CO[C@@H]1CC[C@H]2CCOc3c(C#N)cccc3C(=O)N(C)C[C@@H](OC)[C@H](C)C(=O)N(C)C[C@@H]1O2 | -3.58%
23 | Fc1ccc2nc(N3CCCCC3)sc2c1 | 45.1% (active)
24 | CCS(=O)(=O)Nc1ccc2c(c1)C(=O)N(C)[C@@H]1CC[C@H](CC(=O)N3CCCCC3)O[C@@H]1CO2 | -2.06%
25 | O=C(Nc1ncccc1O)c1ccc(C(=O)c2ccccc2)cc1 | 21.1%
26 | CCOc1cccc2cc(C(=O)OCC(=O)Nc3c(C)cccc3CC)c(=O)oc12 | 50.3% (active)
27 | O=C(c1cc(-c2ccc(O)cc2)on1)N1CCOCC1 | -6.48%
28 | CS(=O)(=O)N1C[C@@H](O)COC[C@@H]2O[C@H](CC(=O)NC3Cc4ccccc4C3)CC[C@H]21 | -3.82%
29 | Oc1ccccc1-c1cc(-c2ccc(Cl)cc2)n[nH]1 | 21.6%
30 | C[C@@H]1CN([C@H](C)CO)C(=O)c2c(c3ccccc3n2C)-c2ccccc2CO[C@H]1CN(C)C(=O)c1ccncc1 | 1.87%
31 | Cc1ccc(C)c(NC(=O)c2ccc(OC(=O)c3ccco3)cc2)c1 | 5.84%
32 | COc1cccc(C2CC(c3ccccc3)=NN2S(=O)(=O)c2ccccc2)c1OC (configuration not stated) | -2.12%
33 | COc1ccccc1-c1cnc2c(c1)C(=O)N([C@H](C)CO)C[C@H](C)[C@H](CN(C)C(=O)CN(C)C)O2 | -4.34%
34 | COc1ccccc1-c1nnc(SCC(=O)Nc2ccccc2)o1 | 50.9% (active)
35 | O=C(NCc1ccccn1)Nc1ccc(Cl)cc1 | 21.5%
36 | COc1ccc(S(=O)(=O)N(C)C)cc1NC(=O)CSc1ncccn1 | -0.957%
37 | COc1cccc(C(=O)Nc2cc3c(cc2Br)OCCCO3)c1 | 82% (active)
38 | Cc1ccccc1S(=O)(=O)NCC[C@@H]1CC[C@@H](NS(=O)(=O)c2ccccc2C)[C@@H](CO)O1 | 2.87%
39 | CNC(=O)C[C@H]1CC[C@H]2[C@@H](COc3ccc(NC(=O)c4cccc(OC)c4)cc3C(=O)N2C)O1 | 4.25%
40 | CO[C@@H]1CN(C)C(=O)c2cc(NC(=O)c3ccc(F)cc3)ccc2OC[C@H](C)NC[C@@H]1C | 2.56%
41 | CC(C)CC#Cc1cnc2c(c1)C(=O)N([C@@H](C)CO)C[C@@H](C)[C@@H](CN(C)S(=O)(=O)c1cccs1)O2 | -1.12%
42 | CCc1cccc(NC(=O)COC(=O)c2cc(=O)c3ccccc3o2)c1 | 8.66%

Row | SMILES | reporter increase
43 | Cc1ccc(CC2CC(=O)N(c3ccc4c(c3)OCCO4)C2=O)cc1 (configuration not stated) | 11.3%
44 | Fc1ccccc1COc1ccccc1CNCc1ccncc1 | 2.36%
45 | COc1ccccc1Cc1nc(-c2ccc(C)cc2)no1 | 46.3% (active)
46 | Cc1ccc(S(=O)(=O)NCC[C@H]2CC[C@@H](NC(=O)C3CCOCC3)[C@@H](CO)O2)cc1 | -2.84%
47 | COCC(=O)Nc1ccc2c(c1)C(=O)N(C)C[C@H](OC)[C@@H](C)CN(C(=O)Cc1cccnc1)[C@@H](C)CO2 | -0.572%
48 | CC1(C)CC(CC(=O)O)C(=O)O1 (configuration not stated) | 3.84%
49 | CCc1nc(N2CCN(C(C)=O)CC2)c2c3c(sc2n1)CCCC3 | -4.58%
50 | C=CCn1c(SCn2nnc3ccccc3c2=O)nnc1-c1ccc(Cl)cc1 | -8.46%
51 | O=C(Nc1ccc(N2CCOCC2)cc1)c1ccc(-c2ccccc2[N+](=O)[O-])o1 | 22.9% (active)
52 | COc1cccc(S(=O)(=O)N(C)C[C@@H]2Oc3cc(C4=CCCCC4)ccc3S(=O)(=O)N([C@H](C)CO)C[C@H]2C)c1 | -4.77%
53 | C[C@@H]1CCCCO[C@H](CN(C)S(C)(=O)=O)[C@@H](C)CN([C@H](C)CO)C(=O)c2cc(NC(=O)Nc3ccc4c(c3)OCO4)ccc2O1 | 6.3%
54 | CCCCc1nc2cc(C(=O)NCCc3cnn(C)c3)ccc2o1 | 31.5%
55 | CCCOC(=O)c1[nH]c2c(c1C)C(=O)CC(c1cccs1)C2 (configuration not stated) | -12.1%
56 | CN1CCN(C(=O)C[C@H]2C[C@@H]3c4cc(NC(=O)NC5CCCC5)ccc4O[C@@H]3[C@@H](CO)O2)CC1 | -0.346%
57 | CN1C(=O)c2cc(NC(=O)c3ccc(Cl)cc3)ccc2OC[C@@H]2O[C@@H](CC(=O)O)CC[C@H]21 | 5.97%
58 | Cc1ccc(SCC(=O)NC(=O)NCc2ccco2)c(C)c1 | -6.07%
59 | C[C@@H]1CN([C@H](C)CO)C(=O)c2cc(NC(=O)Cc3ccccc3)ccc2O[C@@H](C)CCCCO[C@H]1CN(C)C(=O)Cc1ccccc1 | 4.79%
60 | O=C(C1CCC1)N1CCCCN2[C@H](CO)[C@H](c3ccc(-c4cccc(F)c4)cc3)[C@H]2C1 | -5.73%
61 | CCNC(=O)C[C@@H]1CC[C@@H]2[C@@H](COc3ccc(NC(=O)c4cccc(C(F)(F)F)c4)cc3C(=O)N2C)O1 | 3.63%
62 | Cc1ccoc1C(=O)Nc1cccc(Oc2ccccc2)c1 | 69.9% (active)
63 | NS(=O)(=O)c1ccc(N=Nc2c(O)[nH]c3ccc(Br)cc23)cc1 | -6.6%

Row | SMILES | reporter increase
64 | CS(=O)(=O)Nc1cccc(C2=NN(C(=O)c3cccc(F)c3)C(c3cccs3)C2)c1 (configuration not stated) | 5.14%
65 | Cc1ccc(-n2ncc3c(Nc4cccc(C(=O)O)c4)ncnc32)cc1 | 57.1% (active)
66 | COc1cc(Cl)ccc1OCc1cc(C(=O)N(C)CCc2c(C)n[nH]c2C)no1 | 14.1%
67 | CCCN(C)C[C@H]1Oc2ncc(C#CC3CCCCC3)cc2C(=O)N([C@H](C)CO)C[C@@H]1C | -4.47%
68 | Cc1cc(NC(=O)COn2nnc3ccccc32)no1 | -6.87%
69 | CCc1ccc(/C=C2\SC(N3CCOCC3)=NC2=O)cc1 | 6.21%
70 | Cc1cc(=O)c2ccc(NC(=O)c3ccccc3)cc2[nH]1 | 1.23%
71 | COc1ccc(-c2nnc(SCC(=O)c3cccs3)o2)c(OC)c1 | 78.8% (active)
72 | COCC#Cc1cnc2c(c1)C(=O)N([C@@H](C)CO)C[C@@H](C)[C@@H](CN(C)C(=O)c1cccnc1)O2 | 3.33%
73 | O=C(CCN1CCCCC1)N[C@@H]1C=C[C@@H](CC(=O)N2CCC(Cc3ccccc3)CC2)O[C@H]1CO | 9.59%
74 | CC(=O)c1cc(C#N)c(SCC(=O)C(C)(C)C)nc1C | 50.6% (active)
75 | Cc1nn(-c2ccccc2)c(Cl)c1/C=N/NC(=O)c1nn(C)cc1[N+](=O)[O-] | 52.5% (active)
76 | CC(C)(C)C1CCc2c(sc3nc(SCC(N)=O)nc(N)c23)C1 (configuration not stated) | -0.656%
77 | O=C(COC(=O)c1ccc(O)cc1O)c1ccc2c(c1)OCCO2 | 90.2% (active)
78 | C1=C(CCNc2ncnc3c2cnn3-c2ccccc2)CCCC1 | 69.7% (active)
79 | C[C@H](CO)N1C[C@H](C)[C@H](CN(C)Cc2ccncc2)Oc2ccc(N(C)C)cc2C1=O | -1.91%
80 | Cc1noc(C)c1NC(=O)Nc1ccc2c(c1)C(=O)N([C@@H](C)CO)C[C@@H](C)[C@H](CN(C)C(=O)Nc1ccc(C(F)(F)F)cc1)OCCCC[C@@H](C)O2 | 11%
81 | CCS(=O)(=O)Nc1ccc2c(c1)C(=O)N(C)C[C@@H](OC)[C@@H](C)CN(C(=O)COC)[C@H](C)CO2 | -2.28%
82 | CO[C@@H]1CN(C)C(=O)c2cc(NS(C)(=O)=O)ccc2OC[C@H](C)N(C(=O)C2CC2)C[C@@H]1C | 0.928%
